Measured values published in PubChem BioAssay AID1159580 (chemical genetic matrix, 2015).
Hit rate of the full screen: of about 5,500 compounds, about 2,000 (36%) were called active. Not shown: some 18% with an inconclusive outcome. Rule as the data show it: active = normalized growth mostly below about 0.91 (no sharp cut-off); inconclusive = no clear call, values can overlap the other calls; inactive = mostly above about 0.92. The list shows a part of the results.

Test: chemical genetic growth profiling, strain panel (AID 1159580);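 also: tested at 20 µM; growth read once vehicle control cultures reached saturation at 30 °C; 1 = growth at the plate median or of vehicle wells; lower values mean less growth of the strain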
Details: growth OD

Measured: normalized growth

C[C@]12CCC(=O)C=C1C=CC1C2CC[C@@]2(C)C1CC[C@@]2(O)CCC(=O)O (some centres not stated)
inactive: S. cerevisiae deletion strains, locus YJR075W, strain HOC1, active compounds read low 0.991 | S. cerevisiae deletion strains, locus YKL009W, strain mrt4, active compounds read low 0.962 | S. cerevisiae deletion strains, locus YKL068W, active compounds read low 0.995 | S. cerevisiae deletion strains, locus YKL085W, strain MDH1 (second series), active compounds read low 0.993 | S. cerevisiae deletion strains, locus YKL085W, strain MDH1, active compounds read low 0.993 | S. cerevisiae deletion strains, locus YKL160W, strain elf1, active compounds read low 0.996 | S. cerevisiae deletion strains, locus YKL190W, strain CNB1, active compounds read low 1.01 | S. cerevisiae deletion strains, locus YKR001C, strain vps1, active compounds read low 0.98 | S. cerevisiae deletion strains, locus YKR026C, strain gcn3, active compounds read low 1.03 | S. cerevisiae deletion strains, locus YKR091W, strain srl3, active compounds read low 1.01 | S. cerevisiae deletion strains, locus YLL001W, strain dnm1, active compounds read low 1.01 | S. cerevisiae deletion strains, locus YLL026W, active compounds read low 1 | S. cerevisiae deletion strains, locus YLL041C, strain sdh2, active compounds read low 1.01 | S. cerevisiae deletion strains, locus YLR027C, strain aat2, active compounds read low 1.01 | S. cerevisiae deletion strains, locus YLR039C, strain RIC1, active compounds read low 0.986 | S. cerevisiae deletion strains, locus YLR058C, strain SHM2, active compounds read low 0.994 | S. cerevisiae deletion strains, locus YLR102C, strain apc9, active compounds read low 0.999 | S. cerevisiae deletion strains, locus YLR113W, strain HOG1, active compounds read low 1.06 | S. cerevisiae deletion strains, locus YLR221C, strain rsa3, active compounds read low 1.01 | S. cerevisiae deletion strains, locus YLR258W, strain gsy2, active compounds read low 1.02 | S. cerevisiae deletion strains, locus YLR262C, strain YPT6 (second series), active compounds read low 0.93 | S. cerevisiae deletion strains, locus YLR262C, strain YPT6, active compounds read low 0.983 | S. cerevisiae deletion strains, locus YLR268W, strain sec22, active compounds read low 0.929 | S. cerevisiae deletion strains, locus YLR320W, strain mms22, active compounds read low 1.01 | S. cerevisiae deletion strains, locus YLR330W, strain CHS5, active compounds read low 1.02 | S. cerevisiae deletion strains, locus YLR342W, strain FKS1 (second series), active compounds read low 1.05 | S. cerevisiae deletion strains, locus YLR342W, strain FKS1, active compounds read low 0.995 | S. cerevisiae deletion strains, locus YLR357W, strain rsc2, active compounds read low 1.01 | S. cerevisiae deletion strains, locus YLR370C, strain arc18, active compounds read low 1.02 | S. cerevisiae deletion strains, locus YLR371W, strain rom2, active compounds read low 0.985 | S. cerevisiae deletion strains, locus YLR384C, strain iki3, active compounds read low 1.02 | S. cerevisiae deletion strains, locus YLR418C, strain cdc73, active compounds read low 0.977 | S. cerevisiae deletion strains, locus YML016C, strain PPZ1, active compounds read low 0.99 | S. cerevisiae deletion strains, locus YML032C, strain rad52, active compounds read low 0.978 | S. cerevisiae deletion strains, locus YML120C, strain ndi1, active compounds read low 1.02 | S. cerevisiae deletion strains, locus YML124C, strain tub3, active compounds read low 0.996 | S. cerevisiae deletion strains, locus YMR058W, strain fet3, active compounds read low 1.02 | S. cerevisiae deletion strains, locus YMR078C, strain ctf18, active compounds read low 0.979 | S. cerevisiae deletion strains, locus YMR125W, strain sto1, active compounds read low 1.04 | S. cerevisiae deletion strains, locus YMR129W, active compounds read low 1.03 | S. cerevisiae deletion strains, locus YMR205C, strain PFK2, active compounds read low 1.05 | S. cerevisiae deletion strains, locus YMR223W, strain ubp8, active compounds read low 1.01 | S. cerevisiae deletion strains, locus YMR231W, strain pep5, active compounds read low 1.02 | S. cerevisiae deletion strains, locus YMR263W, strain SAP30, active compounds read low 0.988 | S. cerevisiae deletion strains, locus YMR307W, strain GAS1, active compounds read low 1.01 | S. cerevisiae deletion strains, locus YNL067W, strain RPL9B, active compounds read low 0.969 | S. cerevisiae deletion strains, locus YNL071W, strain lat1, active compounds read low 1.01 | S. cerevisiae deletion strains, locus YNL128W, strain TEP1, active compounds read low 0.995 | S. cerevisiae deletion strains, locus YNL153C, strain GIM3, active compounds read low 0.977 | S. cerevisiae deletion strains, locus YNL183C, strain NPR1, active compounds read low 0.995 | S. cerevisiae deletion strains, locus YNL209W, strain ssb2, active compounds read low 1.02 | S. cerevisiae deletion strains, locus YNL233W, strain BNI4, active compounds read low 0.99 | S. cerevisiae deletion strains, locus YNL248C, strain rpa49, active compounds read low 1.04 | S. cerevisiae deletion strains, locus YNL250W, strain rad50, active compounds read low 0.993 | S. cerevisiae deletion strains, locus YNL271C, strain bni1, active compounds read low 0.986 | S. cerevisiae deletion strains, locus YNL298W, strain CLA4, active compounds read low 0.984 | S. cerevisiae deletion strains, locus YNL307C, strain MCK1, active compounds read low 0.989 | S. cerevisiae deletion strains, locus YNL322C, strain KRE1 (second series), active compounds read low 1.02 | S. cerevisiae deletion strains, locus YNL322C, strain KRE1, active compounds read low 1 | S. cerevisiae deletion strains, locus YNR049C, strain mso1, active compounds read low 1.02 | S. cerevisiae deletion strains, locus YNR052C, strain pop2, active compounds read low 0.996 | S. cerevisiae deletion strains, locus YOL006C, strain TOP1, active compounds read low 0.951 | S. cerevisiae deletion strains, locus YOL012C, strain htz1 1.54 | S. cerevisiae deletion strains, locus YOL147C, strain pex11, active compounds read low 0.989 | S. cerevisiae deletion strains, locus YOR001W, strain rrp6, active compounds read low 1 | S. cerevisiae deletion strains, locus YOR061W, strain CKA2, active compounds read low 0.995 | S. cerevisiae deletion strains, locus YOR069W, strain VPS5, active compounds read low 0.985 | S. cerevisiae deletion strains, locus YOR070C, strain gyp1, active compounds read low 1.03 | S. cerevisiae deletion strains, locus YOR080W, strain dia2, active compounds read low 1.02 | S. cerevisiae deletion strains, locus YOR083W, strain WHI5, active compounds read low 0.965 | S. cerevisiae deletion strains, locus YOR106W, strain vam3, active compounds read low 1.01 | S. cerevisiae deletion strains, locus YOR136W, strain idh2, active compounds read low 0.987 | S. cerevisiae deletion strains, locus YOR144C, strain elg1, active compounds read low 0.994 | S. cerevisiae deletion strains, locus YOR184W, strain ser1, active compounds read low 0.977 | S. cerevisiae deletion strains, locus YOR231W, strain MKK1, active compounds read low 1.05 | S. cerevisiae deletion strains, locus YOR265W, strain rbl2, active compounds read low 1.02 | S. cerevisiae deletion strains, locus YOR270C, strain vph1, active compounds read low 1.05 | S. cerevisiae deletion strains, locus YOR290C, strain snf2, active compounds read low 1.02 | S. cerevisiae deletion strains, locus YOR316C, strain cot1, active compounds read low 0.995 | S. cerevisiae deletion strains, locus YPL051W, strain arl3, active compounds read low 1 | S. cerevisiae deletion strains, locus YPL055C, strain LGE1, active compounds read low 1.02 | S. cerevisiae deletion strains, locus YPL078C, strain atp4, active compounds read low 1.01 | S. cerevisiae deletion strains, locus YPL106C, strain sse1, active compounds read low 1.01 | S. cerevisiae deletion strains, locus YPL240C, strain hsp82, active compounds read low 1.02 | S. cerevisiae deletion strains, locus YPL241C, strain CIN2, active compounds read low 1 | S. cerevisiae deletion strains, locus YPL256C, strain CLN2, active compounds read low 1.1 | S. cerevisiae deletion strains, locus YPR119W, strain clb2, active compounds read low 0.994 | S. cerevisiae deletion strains, locus YPR141C, strain kar3, active compounds read low 0.982 | S. cerevisiae deletion strains, locus YPR163C, strain tif3, active compounds read low 0.991 | S. cerevisiae deletion strains, locus YPR167C, strain met16, active compounds read low 0.995 | S. cerevisiae deletion strains, strain wtn01, active compounds read low 0.953 | S. cerevisiae strains, strain wild type, active compounds read low 1
